A selection: hits, their analogues and other compounds. The true share with any hit is near 10%.
HP1b binding inh: inhibitors of HP1-beta chromodomain binding to methylated histone tails | P83916 | AlphaScreen HP1-beta / biotin-H3K9me3 peptide binding | Potency, µM (highest dose often 114 µM), usual class: inhibitors | hit rate 0.56% among 390,000; also: nearly all actives have a fitted effect of over 70% in size
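AlphaScreen: HP1-beta (50 nM) preformed 30 min with biotin-H3(1-18)K9me3 peptide (50 nM) in PBS pH 7.4, 0.01% Tween-20. Compound added for 30 min at RT, then streptavidin donor/nickel chelate acceptor beads (10 ug/mL) for 30 min.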
G9a block: inhibitors of human histone lysine methyltransferase G9a. Potency, µM (series often up to 102 µM), usual class: inhibitors. Q96KQ7. hit rate 8.8% among 350,000. G9a H3K9 monomethylation, AlphaScreen, 2 h; also: nearly all actives have a fitted effect of over 75% in size
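Readings reflect AlphaScreen signal from monomethyl-H3K9 antibody detection. HMT at 20 nM; substrate b-H3K9 500 nM; cofactor SAM 20 uM; 2 h RT reaction; compounds tested as titrations in qHTS with 15 min preincubation.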
CtBP-E1A inh: blocks the CtBP interaction with E1A. AlphaScreen GST-E1A/His-CtBP binding, 1536-well; hits give low values. activity change, % (concentration not given with the values). hit rate 0.49% among 340,000. AID 651724; in the data active = activity change below about -65%; inconclusive = mostly about -30% to -63%
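Steps: dispense buffer (Tris pH 8.0, NaCl 300 mM, TCEP 1 mM, BSA, Tween 20); add 5X protein mix (GST-E1A, His-CtBP, 125 nM each); pin 23 nL compound; 2 h at 37 °C, dark; add 5X beads (50 ug/mL); 1 h; read.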
Six1-Eya2 blk: Six1/Eya2 interaction inhibition; Q15475+O00167; AlphaScreen GST-Six1/His-Eya2 binding, biochemical; hits give low values; activity change, % (no concentration beside the values); hit rate 0.56% among 360,000; AID 651725; in the data active = activity change below about -65%; inconclusive = mostly about -30% to -63%
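GST-Six1 + His-Eya2 (5X stock: 250/500 nM); Tris pH 8.0, 300 mM NaCl, 0.05% BSA, 0.02% Tween 20; GSH donor/Ni acceptor beads; 1 h 37 °C dark; AlphaScreen readout.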
JMJD2A Tudor: inhibitors of human JMJD2A Tudor domain. O75164. AlphaScreen JMJD2A-Tudor / H3K4me3 peptide binding. Potency, µM (top dose mostly 114 µM), actives largely listed as inhibitors. hit rate 4.4% among 390,000; also: nearly all actives have a fitted effect of over 50% in size
Target sequence (O75164 whole entry, looked up, the tested form may be a part): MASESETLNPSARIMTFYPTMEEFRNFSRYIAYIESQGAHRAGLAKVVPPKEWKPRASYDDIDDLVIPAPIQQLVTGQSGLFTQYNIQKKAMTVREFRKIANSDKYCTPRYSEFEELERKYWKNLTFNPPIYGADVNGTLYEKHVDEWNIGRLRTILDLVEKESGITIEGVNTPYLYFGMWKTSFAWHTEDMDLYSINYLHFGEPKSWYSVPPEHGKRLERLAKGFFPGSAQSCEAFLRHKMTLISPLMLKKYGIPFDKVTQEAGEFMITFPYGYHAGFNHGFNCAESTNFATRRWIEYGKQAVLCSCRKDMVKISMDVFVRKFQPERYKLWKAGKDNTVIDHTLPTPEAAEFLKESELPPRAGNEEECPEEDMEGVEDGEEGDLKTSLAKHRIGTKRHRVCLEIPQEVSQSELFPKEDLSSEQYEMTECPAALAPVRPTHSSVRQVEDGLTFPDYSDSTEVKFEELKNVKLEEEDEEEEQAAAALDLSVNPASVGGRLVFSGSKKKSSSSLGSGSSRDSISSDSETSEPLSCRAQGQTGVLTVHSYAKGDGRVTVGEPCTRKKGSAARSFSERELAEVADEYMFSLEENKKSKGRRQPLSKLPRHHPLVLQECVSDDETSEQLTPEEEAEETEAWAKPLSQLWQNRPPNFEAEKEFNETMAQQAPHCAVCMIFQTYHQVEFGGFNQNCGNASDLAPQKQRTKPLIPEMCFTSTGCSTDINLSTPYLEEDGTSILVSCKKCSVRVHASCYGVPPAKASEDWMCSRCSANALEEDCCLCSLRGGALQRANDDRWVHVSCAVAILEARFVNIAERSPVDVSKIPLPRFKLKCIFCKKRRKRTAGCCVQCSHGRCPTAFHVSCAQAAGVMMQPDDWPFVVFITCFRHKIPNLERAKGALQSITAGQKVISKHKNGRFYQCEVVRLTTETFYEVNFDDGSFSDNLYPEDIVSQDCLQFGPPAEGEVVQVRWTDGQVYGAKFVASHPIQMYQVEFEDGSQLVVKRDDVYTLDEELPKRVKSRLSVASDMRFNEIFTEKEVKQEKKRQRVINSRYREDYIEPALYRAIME
BAZ2B inh: inhibitors of human BAZ2B bromodomain. Q9UIF8. AlphaScreen BAZ2B-H3K14Ac peptide displacement. Potency, µM (top dose mostly 114 µM), usual class: inhibitors. hit rate 4.4% among 360,000. AID 504333; also: nearly all actives have a fitted effect of over 60% in size
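In this displacement format the biotinylated H3(5-23) peptide acetylated at Lys14 serves as ligand at 50 nM, with BAZ2B at 50 nM in PBS pH 7.4 containing 0.01% Tween-20. Donor and acceptor beads are 10 ug/mL final.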
Of the large screens only hits and unclear results are named; the others gave an inactive call; ! = not active in a repeat. Unless noted, calls follow the shape of the dose curve; as a rule, active = well fitted inhibition curve with a large enough effect; inconclusive = small, poorly fitted or top-dose-only effect; inactive = no such curve, though single readings can be large or run the other way.

COc1ccc(N2C(=O)/C(=C/C=C/c3ccccc3[N+](=O)[O-])C(=O)NC2=S)cc1	HP1b binding inh 25µM, G9a block 6.3µM, JMJD2A Tudor 13µM, BAZ2B inh 50µM
CCOc1cc(C=C2C(=O)NC(=S)NC2=O)ccc1O	HP1b binding inh inconclusive, JMJD2A Tudor 32µM (no result: G9a block, BAZ2B inh)
COc1cc(C(=O)N/N=C/c2ccc(OC(=O)N3CCOCC3)cc2)cc(OC)c1OC	G9a block inconclusive (no result: CtBP-E1A inh)
CC[C@@H](CO)Nc1nc(NCc2ccccc2)c2ncn(C(C)C)c2n1	none (no result: HP1b binding inh, CtBP-E1A inh, Six1-Eya2 blk, JMJD2A Tudor, BAZ2B inh)
Cc1cc(NC(=O)c2cc(-c3cccc(Cl)c3)on2)nn1Cc1ccc(Cl)cc1	G9a block inconclusive, BAZ2B inh inconclusive (no result: CtBP-E1A inh, Six1-Eya2 blk)
NC(Cc1ccc(Cl)cc1)c1csc(Nc2ccccn2)n1 (stereo not drawn)	CtBP-E1A inh -68, Six1-Eya2 blk inconclusive (no result: HP1b binding inh, G9a block, JMJD2A Tudor, BAZ2B inh)
CCOc1ccc2nc(N=Nc3c(O)[nH]c(=S)[nH]c3=O)sc2c1	HP1b binding inh inconclusive, G9a block 35µM, JMJD2A Tudor inconclusive, BAZ2B inh 22µM
CCN(CC)C(=O)/C(Cl)=C(\C)OP(=O)(OC)OC	none (no result: HP1b binding inh, CtBP-E1A inh, Six1-Eya2 blk, JMJD2A Tudor, BAZ2B inh)
NC(Cc1ccc(F)cc1)c1csc(Nc2cnccn2)n1 (stereo not drawn)	CtBP-E1A inh -83, Six1-Eya2 blk -74 (no result: HP1b binding inh, G9a block, JMJD2A Tudor, BAZ2B inh)
C[C@@H]1O[C@@H](O[C@H]2C[C@@H](O)[C@]3(CO)[C@@H]4C(CC[C@]3(O)C2)[C@@]2(O)CC[C@H]([C@@H]3COC(=O)C3)[C@@]2(C)C[C@H]4O)[C@H](O)[C@H](O)[C@H]1O (stereo partly drawn)	none (no result: HP1b binding inh, CtBP-E1A inh, Six1-Eya2 blk, JMJD2A Tudor, BAZ2B inh)
CC(C)C[C@H](NC(=O)[C@H](Cc1ccccc1)NC(=O)CNC(=O)CNC(=O)[C@@H](N)Cc1ccc(O)cc1)C(=O)N[C@@H](CCCN=C(N)N)C(=O)N[C@@H](CCCCN)C(=O)N[C@@H](Cc1ccc(O)cc1)C(=O)N1CCC[C@H]1C(=O)N[C@@H](CCCCN)C(=O)O	none (no result: HP1b binding inh, CtBP-E1A inh, Six1-Eya2 blk, JMJD2A Tudor, BAZ2B inh)
N/C(=N\[N+](=O)[O-])N/N=C/c1ccc(O)cc1	none
Cn1cccc1/C=C1\C(=O)NC(=O)N(Cc2ccccc2Cl)C1=O	G9a block 44.7µM, JMJD2A Tudor inconclusive (no result: BAZ2B inh)
CCN(CC)P(c1n(C)cc[n+]1C)N(CC)CC	HP1b binding inh inconclusive, G9a block inconclusive, JMJD2A Tudor 22.4µM (no result: CtBP-E1A inh)
CNC(CC(C)C)C(=O)NC1C(=O)NC(CC(N)=O)C(=O)NC2C(=O)NC3C(=O)NC(C(=O)NC(C(=O)O)c4cc(O)cc(O)c4-c4cc3ccc4O)C(O)c3ccc(c(Cl)c3)Oc3cc2cc(c3OC2OC(CO)C(O)C(O)C2OC2C[C@](C)(N)C(O)C(C)O2)Oc2ccc(cc2Cl)C1O (stereo partly drawn)	none
NC(Cc1ccc(F)cc1)c1csc(Nc2ccccn2)n1 (stereo not drawn)	CtBP-E1A inh -91, Six1-Eya2 blk -86 (no result: HP1b binding inh, G9a block, JMJD2A Tudor, BAZ2B inh)
Cc1ccccc1C(=O)Nc1sc2c(c1C(=O)O)CCC(C(C)(C)C)C2 (stereo not drawn)	G9a block 10µM, BAZ2B inh inconclusive (no result: CtBP-E1A inh, Six1-Eya2 blk)
CN1CCCCC1c1cccnc1 (stereo not drawn)	none (no result: HP1b binding inh, CtBP-E1A inh, Six1-Eya2 blk, JMJD2A Tudor, BAZ2B inh)
Cn1cccc1/C=C1\C(=O)NC(=O)N(CCC2=CCCCC2)C1=O	none
Cn1c(O)c(C(=Nc2ccccc2)SCc2ccccc2Cl)c(=O)n(C)c1=O	BAZ2B inh 50.1µM (no result: G9a block)
Cc1cc(/C=C2/C(=O)NC(=O)N(c3ccc(Br)cc3)C2=O)c(C)n1C	none
Cc1ccc(CC2C(=O)N(C)C(=O)N(C)C2=O)s1	G9a block 7.94µM
CC1=NCCc2c1[nH]c1cc(O)ccc21	G9a block 1.4µM!
Cc1cc(C)cc(N2C(=O)/C(=C\c3ccc(N4CCN(C)CC4)o3)C(=O)NC2=S)c1	HP1b binding inh inconclusive, G9a block inconclusive, BAZ2B inh 35µM
Cc1ccc(N2C(=O)NC(=O)/C(=C\c3ccc([N+](=O)[O-])o3)C2=O)cc1	G9a block 6.3µM, BAZ2B inh 20µM (no result: HP1b binding inh, CtBP-E1A inh, Six1-Eya2 blk, JMJD2A Tudor)
